Bioassay records: PubChem, several laboratories
Shown are actives, neighbours in structure and some others; about 2.3% of the full set was active somewhere.
Calpain2 inh – calpain II (pig) inhibition; purified calpain II, fluorogenic peptide substrate, 30 min; inhibition, % at 16 µM; hit rate 0.37% among 220,000; AID 1236;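 active = inhibition above about 50%, limit read from the data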
Cardio protect – modulators protecting cardiomyocytes from myocardial damage | protection from H2O2 cell death, % at 20 µM | H9c2 cardiomyocytes, H2O2 injury protection, ATPLite, 2 h | hit rate 0.63% among 360,000 | AID 588492;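 active = compounds giving at least 50% protection of heart cells from peroxide-induced death in the single-dose screen, raw or plate-pattern-corrected value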
FAS-TE inh – FAS thioesterase (human) inhibition | P49327 | recombinant FAS-TE, OMFH fluorogenic substrate, fluorescence endpoint | inhibition, % at 15 µM | hit rate 0.67% among 360,000 | AID 602261;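 active = compounds whose normalised, plate-corrected inhibition of enzyme fluorescence in the single-dose primary screen is 50% or more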
H9c2 TAG inh – reduces triacylglycerol accumulation in H9c2 cells; inhibition, % at 12.5 µM; Nile Red lipid (TAG) fluorescence; cells loaded with 200 µM oleic acid; AID 651582; hit rate 0.66% among 230,000;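 active = pattern-corrected inhibition of lipid staining of at least 50% with the nuclear-stain viability signal not falling by more than 50%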
aDG glyco act – increases alpha dystroglycan glycosylation | hit rate 0.22% among 360,000 | Pro5-aDG cells, alpha-DG glycosylation AlphaScreen (IIH6); 0% Pro5, 100% B10-LARGE cell signal | activation, % at 10 µM;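 active = activation of at least 8% versus controls, or a plate z-score of at least 8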;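 also: Pro5 are CHO cells carrying HIG-tagged alpha-DG that lacks glycosylation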
MIN6 prolif – MIN6 beta-cell proliferation induction; MIN6 cells proliferation, ATPlite luminescence, 48 h; cells starved in 0.2% serum; 100% = growth in 10% serum; proliferation, % at 10 µM; hit rate 0.29% among 330,000; AID 2380;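 active = compounds whose signal lies at least 3.5 SD above the mean of all wells on their plate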
FAS-TE conf – confirmation of human fatty acid synthase thioesterase inhibitors; shares compounds with FAS-TE inh; recombinant FAS-TE, OMFH fluorogenic substrate, fluorescence; inhibition, % at 15 µM; hit rate 45% among 2,300; AID 624325;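 active = compounds inhibiting the enzyme by at least 50% at 15 µM in any one of the replicates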
Of the large screens only hits and unclear results are named; the others gave an inactive call (follow-up assays come after a bar, where shown); ! = a repeat was not active.

O=C(NC(c1ccc(Cl)cc1)c1cnccn1)C1CCN(CCCc2ccccc2)CC1 (centres undefined)	none (no result: Calpain2 inh, MIN6 prolif)
O=C(CCCOc1ccc(Br)cc1)NCCc1ccc(OC(F)F)cc1	none (no result: Calpain2 inh, H9c2 TAG inh)
COc1ccc(-c2c(-c3ccc4c(c3)OCO4)c3ccccc3n2C)cc1	none (no result: Calpain2 inh, MIN6 prolif)
CCCCCCCOC(=O)c1nc(Cl)c(Cl)c(N)c1Cl	FAS-TE inh 54 (no result: H9c2 TAG inh) | FAS-TE conf inactive
FCCCOc1ccc(-c2ccnc(-c3ccccc3)n2)cc1	FAS-TE inh 54 | FAS-TE conf inactive
O=C(Nc1nc(-c2ccccc2)c(C(=O)c2ccccc2)s1)c1ccc(S(=O)(=O)N2CCCC2)cc1	FAS-TE inh 83 (no result: H9c2 TAG inh) | FAS-TE conf inactive
Fc1cc(Cl)cc2ccc(-c3ccccc3)nc12	none (no result: Calpain2 inh, H9c2 TAG inh, MIN6 prolif)
CCN1C(=O)[C@H]2[C@@H](c3ccc(C)cc3)N3C(=O)N(c4cccc(Br)c4)C(=O)[C@@]3(Cc3ccccc3)[C@H]2C1=O	FAS-TE inh 67 (no result: Calpain2 inh, H9c2 TAG inh) | FAS-TE conf inactive
O=C(Nc1ccc(O)cc1)c1ccccc1OCc1ccccc1	none (no result: Calpain2 inh)
CCOC(=O)CCCCCC(=O)Nc1ccc2c(c1)C(=O)N([C@H](C)CO)C[C@@H](C)[C@@H](CN(C)C(=O)CCC(F)(F)F)OCCCC[C@H](C)O2	none (no result: Calpain2 inh, MIN6 prolif)
COc1ccc(NC(=O)Cc2c(C)n(C(=O)c3ccc(Cl)cc3)c3ccc(OC)cc23)cc1	none
O=C(O)c1cccc(-c2ccc(/C=N/Nc3ccc([N+](=O)[O-])cc3)o2)c1	none
Oc1ccc(-c2cnc3ccccc3n2)cc1	none (no result: Calpain2 inh)
O=C1C(Cc2ccccc2)Nc2ncnc(N3CCN(c4ccccc4)CC3)c2N1Cc1ccc(Br)cc1 (centres undefined)	FAS-TE inh 83! (no result: Calpain2 inh) | FAS-TE conf inactive
CCC1CCCCN1S(=O)(=O)c1ccc(NC(=O)c2nc(S(C)(=O)=O)ncc2Cl)cc1 (centres undefined)	FAS-TE inh 60 (no result: Calpain2 inh, H9c2 TAG inh) | FAS-TE conf 66
CCOC(=O)[C@H]1[C@H]2COc3ccc(Cl)cc3[C@@H]2N2C(=O)c3cc(Br)ccc3NC(=O)[C@@]12C	none (no result: Calpain2 inh)
C[C@H](CO)N1C[C@H](C)[C@@H](CN(C)Cc2ccc(Cl)c(Cl)c2)Oc2c(NS(=O)(=O)c3ccc(F)cc3)cccc2C1=O	FAS-TE inh 54 (no result: Calpain2 inh) | FAS-TE conf 58
Cc1ccc(C(=O)NCC(=O)OCc2nnc(-c3ccc([N+](=O)[O-])cc3)o2)cc1	FAS-TE inh 68 (no result: Calpain2 inh, MIN6 prolif) | FAS-TE conf 53
CCOc1ccc(/C=N/NC(=O)c2ccc(F)cc2)cc1CN1CC2CC(C1)c1cccc(=O)n1C2 (centres undefined)	none (no result: Calpain2 inh, H9c2 TAG inh)
O=C(CCC(=O)Nc1ccc(F)cc1)N/N=C/c1cc([N+](=O)[O-])ccc1O	FAS-TE inh 56 | FAS-TE conf 65
CC(C)(C)c1ccc(NC(=O)COC(=O)CCN2C(=O)c3cccc([N+](=O)[O-])c3C2=O)cc1	FAS-TE inh 83 (no result: H9c2 TAG inh) | FAS-TE conf inactive
NC(=O)C1CCN(C2=C(Cl)C(=O)c3ccccc3C2=O)CC1	FAS-TE inh 52 | FAS-TE conf inactive
Cc1cccnc1CNC(=O)C1(C)CCCN1CC(C)C (centres undefined)	none (no result: Calpain2 inh, MIN6 prolif)
CCS(=O)(=O)c1ccc2oc(Nc3cc(C)cc(C)c3)nc2c1	none (no result: H9c2 TAG inh)
N#CCSc1nc2c(sc(=S)n2Cc2ccco2)c(=O)n1-c1ccc(F)cc1	FAS-TE inh 58 (no result: H9c2 TAG inh) | FAS-TE conf inactive
COc1ccc(NC(=O)/C=C/c2ccc(Br)o2)cn1	none
O=C(COC(=O)c1cc([N+](=O)[O-])ccc1NCCO)NCc1cccs1	FAS-TE inh 73 | FAS-TE conf 78
O=C1OCCN1C(=O)[C@H]1[C@H](c2ccc([N+](=O)[O-])cc2)C(c2cccc(Cl)c2)=NN1c1ccc(Br)cc1	Cardio protect 51, FAS-TE inh 87 (no result: Calpain2 inh, MIN6 prolif) | FAS-TE conf inactive
O=C(CCN1C(=O)c2ccccc2C1=O)Oc1ccc2ccccc2c1	none
Cc1ccccc1-c1nc2sc(C)c(C)c2c(=O)o1	FAS-TE inh 53 (no result: Calpain2 inh) | FAS-TE conf inactive
NC(=O)c1ccc(C(F)(F)F)n(Cc2c(Cl)cccc2Cl)c1=O	FAS-TE inh 50 (no result: H9c2 TAG inh) | FAS-TE conf inactive
CN(C(=O)CSc1ncnc2ccccc12)C1CCCCC1	none (no result: Calpain2 inh)
O=C(C[C@H]1C[C@H](C(=O)N2CCOCC2)[C@@]2(CCC3CCCC3)c3[nH]c4ccc(Cl)cc4c3CCN2C1=O)NCCc1ccccn1	FAS-TE inh 83 (no result: Calpain2 inh, MIN6 prolif) | FAS-TE conf 93
COc1ccc(S(=O)(=O)N2CCOCC2)cc1NC(=O)CSc1nnc2n1CCCCC2	none (no result: Calpain2 inh)
O=c1c(S(=O)(=O)c2ccc(Cl)cc2)cn(Cc2cccc(F)c2)c2ccc(F)cc12	FAS-TE inh 70 (no result: H9c2 TAG inh) | FAS-TE conf inactive
CC(C)[C@H](CO)N(Cc1cccc(F)c1)c1nc(Nc2cccc(Cl)c2)c2ncn(C(C)C)c2n1	none
COc1cccc(NC(=O)CN2C(=O)CSc3ccc(S(=O)(=O)N4CCCCC4)cc32)c1	FAS-TE inh 53 (no result: Calpain2 inh, H9c2 TAG inh) | FAS-TE conf 66
O=C(Cn1nc2ccccc2n1)N/N=C/c1cc([N+](=O)[O-])ccc1O	FAS-TE inh 57 | FAS-TE conf 75
O=C(NCc1ccc2c(c1)OCO2)c1cc([N+](=O)[O-])ccc1N1CCCCC1	FAS-TE inh 64 (no result: H9c2 TAG inh) | FAS-TE conf 54
CC(C)(C)OC(=O)N1CCCC(C(=O)Nc2cccc(C(=O)N3CCCC3)c2)C1 (centres undefined)	none (no result: Calpain2 inh)
CCN(C(=O)Cn1c(=O)oc2ccccc21)c1ccc(C)c(C)c1	none (no result: Calpain2 inh, H9c2 TAG inh)
Cc1nc(N2CCN(S(=O)(=O)c3ccccc3C#N)CC2)c2c(-c3ccccc3)csc2n1	FAS-TE inh 83 (no result: Calpain2 inh) | FAS-TE conf inactive
O=C(CSc1ncnc2c1cnn2-c1ccccc1)NC1CCCC1	FAS-TE inh 61 (no result: Calpain2 inh) | FAS-TE conf 55
O=C(NCc1ccc(F)cc1)C(C(=O)NCc1ccc(F)cc1)c1ncc(C(F)(F)F)cc1Cl	FAS-TE inh 58 | FAS-TE conf 62
Cc1ccc(S(=O)(=O)N(C)C)cc1NC(=S)NNC(=O)C1CC1	none (no result: H9c2 TAG inh)
CC(C)CN(C(=O)CSc1nnc(-c2cccs2)n1C1CC1)C1CCS(=O)(=O)C1 (centres undefined)	none (no result: Calpain2 inh, MIN6 prolif)
